Experiment [1] is described as follows: qHTS assay to identify small molecule antagonists of the vitamin D receptor (VDR) signaling pathway - cell viability counter screen (AID 743225). Further: nearly all actives have a fitted effect of over 50% in size. The essentials: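 VDR-UAS-bla HEK 293T cells were plated and incubated 4 h at 37C, then dosed with compound plus 3 nM (final) 1-alpha,25-dihydroxyvitamin D3 for 16 h. After the 2 h beta-lactamase read, viability in the same wells was read as CellTiter-Glo luminescence after 30 min at room temperature.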
(qHTS replaces the single test concentration by a dilution series.)

Experiment [2] in a line: qHTS assay to identify small molecule agonists of the NFkB signaling pathway (AID 1159509; active means well fitted curve in the direction sought with a large enough effect in the signal ratio in the repeat runs, not every such curve was filed as active; the % refers to the signal ratio; further: series mostly up to about 61 µM). The gist of the method:
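ME-180 NFkB-bla, 2,000 cells/well, overnight plating; cpd pinned in DMSO, 5 h 37 C; B/G FRET substrate 1.5 h RT; ex 405, em 460/530 nm.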

Experiment [3] in a line: qHTS assay to identify small molecule agonists of the NFkB signaling pathway - cell viability counter screen (AID 1159515; calls by dose curve; further: nearly all actives have a fitted effect of over 55% in size; further: potency means the concentration at half of the fitted maximal effect). The essentials: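 NFkB-bla ME-180 cells, 2,000/well, were plated overnight at 37 C, 5% CO2, then exposed to compounds in DMSO for 5 hr. After the bla FRET read, CellTiter-Glo was added to the same wells; luminescence was read after 30 min at room temperature.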

Experiment [4] can be described thus: qHTS assay to identify small molecule agonists of the endoplasmic reticulum stress response signaling pathway (AID 1159516; active means well fitted activation curve with a large enough effect in the signal ratio in the repeat runs, not every such curve was filed as active; the % refers to the signal ratio). The essentials:
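CellSensor ESRE-bla HeLa cells, carrying a beta-lactamase reporter driven by the ER stress response element, were plated overnight and exposed to compounds for 5 hr at 37 C. Reporter activity was read as FRET substrate fluorescence after 2 hr at room temperature.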

Experiment [5] is described as follows: qHTS assay to identify small molecule antagonists of the retinoid-related orphan receptor gamma (ROR-gamma) signaling pathway - cell viability counter screen (AID 1159520). Further: nearly all actives have a fitted effect of over 50% in size. Further: potency means the concentration at half of the fitted maximal effect. The essentials:
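Tet-on ROR gamma CHO cells were given compounds for 2 hr, then doxycycline hyclate at 1 uM final, and incubated 16 hr at 37 C. Viability was measured as ATP content by CellTiter-Glo luminescence.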

The target in experiment [6] is Nuclear receptor ROR-gamma (Homo sapiens) (UniProt P51449). In words: qHTS assay to identify small molecule antagonists of the retinoid-related orphan receptor gamma (ROR-gamma) signaling pathway (AID 1159521; further: nearly all actives have a fitted effect of over 50% in size; further: potency means the concentration at half of the fitted maximal effect). The gist of the method:
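Tet-on ROR-gamma CHO cells with ROR response element-luciferase reporter; compounds added 2 hr before 1 uM doxycycline induction, then 16 hr at 37 C. Antagonism scored as decreased ONE-Glo luminescence.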

Experiment [7] can be described thus: qHTS assay to identify small molecule agonists of the AP-1 signaling pathway - cell viability counter screen (AID 1159525; calls by dose curve; further: nearly all actives have a fitted effect of over 55% in size; further: potency means the concentration at half of the fitted maximal effect). The essentials:
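AP-1-bla ME-180 cells in Opti-MEM with 0.5% dialyzed FBS, compound exposure 5 h at 37 C in 15-point titration. Viability read in the same wells as ATP content by CellTiter-Glo luminescence, normalised to tetra-n-octylammonium bromide and DMSO controls.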

The target in experiment [8] is Retinoic acid receptor RXR-alpha (Homo sapiens) (UniProt P19793). In words: qHTS assay to identify small molecule agonists of the RXR signaling pathway (AID 1159527; calls by dose curve; further: nearly all actives have a fitted effect of over 35% in size). The gist of the method: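 GeneBLAzer RXR-alpha-UAS-bla HEK 293T cells in 2% charcoal-stripped FBS medium were exposed to compounds for 16 hr at 37 C in agonist mode. Beta-lactamase reporter read as 460/530 nm FRET ratio after 2 hr substrate loading.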

Experiment [9] in a line: qHTS assay to identify small molecule agonists of the RXR signaling pathway - cell viability counter screen (AID 1159529). Further: series mostly up to about 77 µM; nearly all actives have a fitted effect of over 50% in size. The essentials:
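RXR-alpha-UAS-bla HEK 293T cells in medium with 2% charcoal-stripped FBS were pre-incubated 5 hr, then compound-treated 16 hr at 37 C. Viability was read by CellTiter-Glo luminescence in the same wells as the beta-lactamase assay, with tetraoctyl ammonium bromide as positive control.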

Experiment [10] can be described thus: qHTS assay to identify small molecule antagonists of the retinoid acid receptor (RAR) signaling pathway - cell viability counter screen (AID 1159551). Further: nearly all actives have a fitted effect of over 35% in size. Further: potency means the concentration at half of the fitted maximal effect. The essentials: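 C3RL4 cells were seeded overnight at 37 C, then treated with compounds plus 1 uM (final) retinol for 6 h at 37 C. Viability was read as ATP by CellTiter-Glo luminescence after 30 min at room temperature.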

The nature of experiment [11]: qHTS assay to identify small molecule antagonists of the retinoic acid receptor (RAR) signaling pathway (AID 1159552; further: nearly all actives have a fitted effect of over 50% in size; further: potency means the concentration at half of the fitted maximal effect). The essentials: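 Retinol signaling pathway inhibitors screened in C3RL4 RARE-luciferase reporter cells seeded overnight at 37 C, then compounds added with 1 uM (final) retinol as pathway substrate. After 6 hr at 37 C, luciferase luminescence read after 30 min at room temperature.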

Experiment [12] can be described thus: qHTS assay to identify small molecule agonists of the retinoic acid receptor (RAR) signaling pathway (AID 1159553). Further: potency means the concentration at half of the fitted maximal effect. The gist of the method:
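C3RL4 cells carrying a RARE luciferase reporter were plated overnight at 37 C, then exposed to compounds in DMSO for 6 hr at 37 C and 5% CO2. Luminescence was read 30 min after luciferase reagent addition at room temperature.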

Experiment [13] can be described thus: qHTS assay to identify small molecule agonists of the vitamin D receptor (VDR) signaling pathway - cell viability counter screen (AID 743224). The essentials:
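VDR-bla cells were preincubated 4 h at 37C/5% CO2, then exposed to compounds for 16 h. After the 2 h room-temperature bla FRET read, CellTiter-Glo was added to the same wells and luminescence read after 30 min.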

Experiment [14] in a line: qHTS assay to identify small molecule agonists of the AP-1 signaling pathway (AID 1159526; calls by dose curve).
Experiment [15] in a line: qHTS assay to identify small molecule agonists of the endoplasmic reticulum stress response signaling pathway - cell viability counter screen (AID 1159517; calls by dose curve). The gist of the method:
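ESRE-bla HeLa cells, 1,500 per well, seeded overnight then treated with compounds for 5 hr at 37 C. After the beta-lactamase read, viability in the same wells is measured by CellTiter-Glo luminescence after 30 min at room temperature.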

Records with an inconclusive call do not appear. Calls of active or inactive are those of the source. Unless noted, the call rests on the fitted dose curve; in most records, active means well fitted curve in the direction sought with a large enough effect in the repeat runs; inconclusive means weak or mixed curves; inactive means no such curve, though single readings can be large; an effect the other way counts as inactive or inconclusive.

Sequence of Retinoic acid receptor RXR-alpha (Homo sapiens) (P19793 whole entry, looked up): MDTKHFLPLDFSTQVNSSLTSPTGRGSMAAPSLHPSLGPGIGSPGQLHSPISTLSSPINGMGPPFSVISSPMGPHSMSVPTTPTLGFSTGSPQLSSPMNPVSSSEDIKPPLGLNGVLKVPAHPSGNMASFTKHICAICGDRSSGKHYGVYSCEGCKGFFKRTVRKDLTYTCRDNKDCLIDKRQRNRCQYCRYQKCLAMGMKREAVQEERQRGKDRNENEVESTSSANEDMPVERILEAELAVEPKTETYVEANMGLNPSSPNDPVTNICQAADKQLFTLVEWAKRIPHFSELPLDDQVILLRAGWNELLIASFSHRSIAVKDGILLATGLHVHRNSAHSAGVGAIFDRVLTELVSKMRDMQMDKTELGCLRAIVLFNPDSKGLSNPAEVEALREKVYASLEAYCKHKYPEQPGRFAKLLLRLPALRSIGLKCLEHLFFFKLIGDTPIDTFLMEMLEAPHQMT

Take `CCCCCCC(CO)CCCC` (stereo not given): the Potency result in [1], in experiment [3], in experiment [4], in experiment [5], in [6] and in [7] was “inactive” in each case. In addition, the Potency result in experiment [8], in experiment [9], in experiment [10], in experiment [11] and in experiment [12] was “inactive” in each case. Moreover, the molecule was classed as inactive in [2].

As to `COc1ccc(/C=C/C(=O)c2ccc(OC)cc2OC)cc1`, the Potency result in experiment [13], in experiment [1], in [3], in experiment [4], in [5] and in [6] was “inactive” each time. For the same molecule, the Potency entry in experiment [7], in experiment [10] and in [11] was “inactive” in each case. The call in experiment [2] was inactive.

In the case of `Nc1c(Cl)cc(Cl)cc1[N+](=O)[O-]`, the Potency entry in [13], in experiment [1], in experiment [3], in [4], in experiment [5] and in [7] was “inactive” throughout. Also, the Potency result in [8], in experiment [9] and in experiment [10] was “inactive” throughout. Further, the molecule was classed as inactive in [2] and in [14].

As to `CCN(CC)c1ccc(C(=C2C=CC(=[N+](CC)CC)C=C2)c2ccc(S(=O)(=O)O)cc2S(=O)(=O)[O-])cc1`, the Potency result in experiment [1], in experiment [4] and in [8] was “inactive” in each case. Moreover, the call in experiment [2] was inactive. For the same molecule, the Potency in experiment [3] is 43.6 µM (active); in [5], 8.63 µM (active); in [6], 12.2 µM (active); in experiment [7], 19.5 µM (active); in experiment [10], 15.4 µM (active); in [11], 24.3 µM (active).

On to `Cc1ccc(N(CCO)CCO)cc1`, for which the Potency entry in experiment [13], in experiment [1], in experiment [3], in experiment [4], in experiment [5] and in [7] was “inactive” throughout. For the same molecule, the Potency result in experiment [8], in experiment [9], in [11] and in experiment [12] was “inactive” in each case. Besides, the molecule was classed as inactive in [2] and in experiment [14].

Take `C=C(C)c1ccccc1`: the Potency entry in experiment [1], in [3], in experiment [4], in experiment [5], in experiment [7] and in [9] was “inactive” throughout. Moreover, the Potency result in experiment [10] and in experiment [11] was “inactive” throughout. Moreover, the molecule was called inactive in [2] and in experiment [14].

Consider `O=S(=O)(O)CO`, for which the Potency entry in experiment [13], in [3], in experiment [4], in experiment [5], in [7] and in [8] was “inactive” in each case. For the same molecule, the Potency result in [9], in experiment [10] and in experiment [12] was “inactive” throughout. The result in experiment [2] and in [14] was inactive.

As to `O=C(O)c1cc(Cl)cc(Cl)c1O`, the Potency result in experiment [13], in experiment [1], in experiment [3], in experiment [4], in experiment [5] and in experiment [7] was “inactive” throughout. The Potency result in experiment [8] and in experiment [9] was “inactive” throughout. Besides, the result in experiment [2] and in experiment [14] was inactive.

On to `CSSc1ccoc1C`, for which the Potency result in experiment [13], in [1], in [3], in experiment [15], in [5] and in experiment [6] was “inactive” in each case. Moreover, the Potency result in experiment [7], in experiment [8], in experiment [9], in [10] and in [11] was “inactive” in each case. Also, the molecule was called inactive in experiment [2] and in experiment [14]. Also, the Potency in [12] is 0.0431 µM (active).

(Values after PubChem BioAssay (Tox21).)
